Measured values published in PubChem BioAssay AID1159580 (chemical genetic matrix, 2015).
Hit rate of the full screen: of about 5,500 compounds, about 2,000 (36%) were called active. Not shown: some 18% with an inconclusive outcome. Cut-off read from the data, not from the text of the source: active = normalized growth mostly below about 0.91 (no sharp cut-off); inconclusive = no clear call, values can overlap the other calls; inactive = mostly above about 0.92. Some of the results follow.

Assay: chemical genetic growth profiling, strain panel (AID 1159580);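 note: tested at 20 µM; growth read once vehicle control cultures reached saturation at 30 °C; 1 = growth at the plate median or of vehicle wells; lower values mean less growth of the strain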
Settings: growth OD
[1] = S. cerevisiae deletion strains, locus YDL101C, strain DUN1, hits give low values
[2] = S. cerevisiae deletion strains, locus YHR030C, strain SLT2, hits give low values
[3] = S. cerevisiae deletion strains, locus YAL013W, strain DEP1, hits give low values
[4] = S. cerevisiae deletion strains, locus YBR229C, strain ROT2, hits give low values
[5] = S. cerevisiae deletion strains, locus YDR150W, strain NUM1, hits give low values
[6] = S. cerevisiae deletion strains, locus YEL061C, strain CIN8, hits give low values
[7] = S. cerevisiae deletion strains, locus YGR078C, strain PAC10, hits give low values
[8] = S. cerevisiae deletion strains, locus YHR087W, strain rtc3, hits give low values
[9] = S. cerevisiae deletion strains, locus YJL187C, strain SWE1, hits give low values
[10] = S. cerevisiae deletion strains, locus YJR043C, strain POL32, hits give low values
[11] = S. cerevisiae deletion strains, locus YJR075W, strain HOC1, hits give low values
[12] = S. cerevisiae deletion strains, locus YKL190W, strain CNB1, hits give low values
[13] = S. cerevisiae deletion strains, locus YLR039C, strain RIC1, hits give low values
[14] = S. cerevisiae deletion strains, locus YLR058C, strain SHM2 (second series), hits give low values
[15] = S. cerevisiae deletion strains, locus YLR085C, strain ARP6, hits give low values
[16] = S. cerevisiae deletion strains, locus YLR262C, strain YPT6, hits give low values
[17] = S. cerevisiae deletion strains, locus YML094W, strain GIM5, hits give low values
[18] = S. cerevisiae deletion strains, locus YMR219W, strain ESC1, hits give low values
[19] = S. cerevisiae deletion strains, locus YMR263W, strain SAP30, hits give low values
[20] = S. cerevisiae deletion strains, locus YNL153C, strain GIM3, hits give low values
[21] = S. cerevisiae deletion strains, locus YNL298W, strain CLA4 (second series), hits give low values
[22] = S. cerevisiae deletion strains, locus YNL322C, strain KRE1, hits give low values
[23] = S. cerevisiae deletion strains, locus YNR030W, strain Alg12, hits give low values
[24] = S. cerevisiae deletion strains, locus YPL055C, strain LGE1, hits give low values
[25] = S. cerevisiae deletion strains, locus YPL241C, strain CIN2, hits give low values
[26] = S. cerevisiae deletion strains, locus YPR135W, strain CTF4, hits give low values

Measured: normalized growth

Cc1cc(C(=O)NNS(=O)(=O)c2ccc(F)c(Cl)c2)nn1-c1c(Cl)cc(Cl)cc1Cl
inactive: S. cerevisiae deletion strains, locus YAR019C, strain CDC15, hits give low values 0.978 | S. cerevisiae deletion strains, locus YBL105C, strain PKC1, hits give low values 0.979 | S. cerevisiae deletion strains, locus YBR135W, strain CKS1, hits give low values 0.985 | S. cerevisiae deletion strains, locus YBR136W, strain MEC1, hits give low values 0.987 | S. cerevisiae deletion strains, locus YBR160W, strain CDC28, hits give low values 0.98 | S. cerevisiae deletion strains, locus YDL017W, strain CDC7, hits give low values 0.985 | S. cerevisiae deletion strains, locus YDL028C, strain MPS1, hits give low values 0.985 | [1] 0.975 | S. cerevisiae deletion strains, locus YDL108W, strain KIN28, hits give low values 0.99 | S. cerevisiae deletion strains, locus YDL132W, strain cdc53, hits give low values 0.974 | S. cerevisiae deletion strains, locus YDL214C, strain PRR2, hits give low values 1.04 | S. cerevisiae deletion strains, locus YDR052C, strain DBF4, hits give low values 0.987 | S. cerevisiae deletion strains, locus YDR054C, strain cdc34, hits give low values 0.983 | S. cerevisiae deletion strains, locus YDR226W, strain ADK1, hits give low values 0.98 | S. cerevisiae deletion strains, locus YDR477W, strain SNF1, hits give low values 1.03 | S. cerevisiae deletion strains, locus YER123W, strain YCK3, hits give low values 1.04 | S. cerevisiae deletion strains, locus YER133W, strain GLC7, hits give low values 1.04 | S. cerevisiae deletion strains, locus YFL009W, strain cdc4, hits give low values 0.982 | S. cerevisiae deletion strains, locus YFL029C, strain CAK1, hits give low values 0.988 | S. cerevisiae deletion strains, locus YFR003C, strain YPI1, hits give low values 0.981 | S. cerevisiae deletion strains, locus YFR019W, strain FAB1, hits give low values 1.02 | S. cerevisiae deletion strains, locus YFR028C, strain CDC14, hits give low values 0.979 | S. cerevisiae deletion strains, locus YGR040W, strain KSS1, hits give low values 1.03 | S. cerevisiae deletion strains, locus YGR052W, strain FMP48, hits give low values 1.1 | S. cerevisiae deletion strains, locus YGR092W, strain DBF2, hits give low values 1.02 | [2] 1.09 | S. cerevisiae deletion strains, locus YHR079C, strain IRE1, hits give low values 1.05 | S. cerevisiae deletion strains, locus YHR082C, strain KSP1, hits give low values 1.11 | S. cerevisiae deletion strains, locus YHR205W, strain SCH9, hits give low values 1.04 | S. cerevisiae deletion strains, locus YIL147C, strain SLN1, hits give low values 0.99 | S. cerevisiae deletion strains, locus YJL095W, strain BCK1, hits give low values 1.07 | S. cerevisiae deletion strains, locus YJL128C, strain PBS2, hits give low values 0.905 | S. cerevisiae deletion strains, locus YJL157C, strain FAR1, hits give low values 1.03 | S. cerevisiae deletion strains, locus YJR016C, strain ILV3, hits give low values 0.982 | S. cerevisiae deletion strains, locus YJR066W, strain TOR1 (second series), hits give low values 1.05 | S. cerevisiae deletion strains, locus YJR066W, strain TOR1, hits give low values 1.02 | S. cerevisiae deletion strains, locus YKL048C, strain ELM1, hits give low values 1.01 | S. cerevisiae deletion strains, locus YKL067W, strain YNK1, hits give low values 1.03 | S. cerevisiae deletion strains, locus YKL101W, strain HSL1, hits give low values 1.02 | S. cerevisiae deletion strains, locus YKL193C, strain SDS22, hits give low values 0.996 | S. cerevisiae deletion strains, locus YKL203C, strain TOR2, hits give low values 1.13 | S. cerevisiae deletion strains, locus YLR113W, strain HOG1, hits give low values 1.06 | S. cerevisiae deletion strains, locus YLR133W, strain CKI1, hits give low values 1.02 | S. cerevisiae deletion strains, locus YLR403W, strain SFP1, hits give low values 1.06 | S. cerevisiae deletion strains, locus YML070W, strain DAK1, hits give low values 1.03 | S. cerevisiae deletion strains, locus YMR001C, strain CDC5, hits give low values 0.993 | S. cerevisiae deletion strains, locus YMR205C, strain PFK2 (second series), hits give low values 1.03 | S. cerevisiae deletion strains, locus YMR277W, strain FCP1, hits give low values 0.978 | S. cerevisiae deletion strains, locus YNL006W, strain LST8, hits give low values 0.994 | S. cerevisiae deletion strains, locus YNL020C, strain ARK1, hits give low values 1.03 | S. cerevisiae deletion strains, locus YNL161W, strain CBK1, hits give low values 0.988 | S. cerevisiae deletion strains, locus YNL183C, strain NPR1, hits give low values 1.13 | S. cerevisiae deletion strains, locus YNL207W, strain RIO2, hits give low values 0.986 | S. cerevisiae deletion strains, locus YNL222W, strain SSU72, hits give low values 0.99 | S. cerevisiae deletion strains, locus YNL307C, strain MCK1 (second series), hits give low values 1.04 | S. cerevisiae deletion strains, locus YOL078W, strain AVO1, hits give low values 0.99 | S. cerevisiae deletion strains, locus YOL136C, strain PFK27, hits give low values 1.04 | S. cerevisiae deletion strains, locus YOR061W, strain CKA2, hits give low values 1.03 | S. cerevisiae deletion strains, locus YOR119C, strain RIO1, hits give low values 1.08 | S. cerevisiae deletion strains, locus YOR231W, strain MKK1, hits give low values 1.03 | S. cerevisiae deletion strains, locus YOR329C, strain SCD5, hits give low values 0.985 | S. cerevisiae deletion strains, locus YPL031C, strain PHO85, hits give low values 1.04 | S. cerevisiae deletion strains, locus YPL153C, strain RAD53, hits give low values 1.03 | S. cerevisiae deletion strains, locus YPL204W, strain HRR25, hits give low values 1.04 | S. cerevisiae deletion strains, locus YPL209C, strain IPL1, hits give low values 0.987 | S. cerevisiae deletion strains, locus YPL256C, strain CLN2, hits give low values 1.02 | S. cerevisiae deletion strains, locus YPR025C, strain CCL1, hits give low values 0.981 | S. cerevisiae deletion strains, locus YPR106W, strain ISR1, hits give low values 0.98 | S. cerevisiae deletion strains, locus YPR111W, strain DBF20, hits give low values 0.964 | S. cerevisiae deletion strains, strain NNK1, hits give low values 0.986 | S. cerevisiae deletion strains, strain TSCII, hits give low values 0.995

Cc1ccc(C)n1-c1ccc(C(=O)NNS(=O)(=O)c2ccc(Cl)cc2)cc1
active: [25] 1.14 [resistant]
inactive: [3] 1.01 | [4] 1.01 | [1] 1.04 | [5] 0.991 | [6] 1.01 | [7] 1.01 | [2] 0.955 | [8] 1.01 | [9] 1.02 | [10] 0.999 | [11] 0.995 | [12] 0.978 | [13] 0.985 | [14] 1 | [15] 0.962 | [16] 0.98 | [17] 1.1 | [18] 1 | [19] 1 | S. cerevisiae deletion strains, locus YMR307W, strain GAS1, hits give low values 0.979 | [20] 1.01 | [21] 0.945 | [22] 1 | [23] 0.993 | S. cerevisiae deletion strains, locus YOL006C, strain TOP1, hits give low values 1.03 | [24] 1.01 | [26] 0.946

Cc1ccc(C)n1-c1ccc(C(=O)NNC(=O)c2ccc3nccnc3c2)cc1
inactive: [3] 0.989 | [4] 1 | S. cerevisiae deletion strains, locus YCL061C, strain MRC1, hits give low values 1.06 | [1] 0.989 | [5] 1.04 | [6] 1.01 | [7] 1.01 | [2] 1.14 | [8] 0.986 | [9] 0.979 | [10] 1.02 | [11] 1.06 | [12] 0.991 | [13] 1.01 | [14] 0.999 | [15] 0.921 | [16] 1.11 | [17] 0.98 | [18] 0.989 | [19] 0.986 | S. cerevisiae deletion strains, locus YNL128W, strain TEP1, hits give low values 0.991 | [20] 1.02 | [21] 0.992 | [22] 0.999 | [23] 1 | [24] 0.995 | [25] 0.976 | [26] 1.13 | S. cerevisiae strains, strain wild type, hits give low values 0.993
